Compound activity (PubChem BioAssay)
TIM10 inh: growth inhibitors of isogenic TIM10 control yeast, primary screen, counter-screen for tim10-1 yeast inhibitor project, luminescence, uHTS; S. cerevisiae TIM10 strain growth, BacTiter-Glo luminescence, 24 h; AID 463195, 2010; 330,000 compounds, 1.4% hits; inhibition, % at 10 µM;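 active means inhibition of 40% or more at the single tested concentration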;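 further: wild-type TIM10 isogenic control strain grown at permissive 25 °C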
tim10-1 inh: growth inhibitors of tim10-1 mutant yeast, primary screen, luminescence, uHTS | S. cerevisiae tim10-1 ts strain growth, BacTiter-Glo, 24 h | AID 463190, 2010 | 330,000 compounds, 2.2% hits | inhibition, % at 20 µM;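 active means inhibition of at least 40%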;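 further: mutant grown at 25 °C; 0% = DMSO wells with yeast and 100% = wells holding no yeast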
NALP3 yeast inh: NALP3 inflammasome inhibitors in reconstituted yeast, primary screen, luminescence, uHTS; 330,000 compounds, 0.39% hits; Yeast reconstituted NLRP3/ASC/caspase-1, beta-gal luminescence, 24 h; inhibition, % at 10 µM; AID 2825, 2010;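 active means inhibition of 50% or more; inactive means inhibition below 50%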;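 further: plate controls were induced DMSO wells for no effect and uninduced yeast grown without galactose for full effect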
PfHsp90 set2: growth inhibition of PfHsp90-expressing yeast, primary screen, antimalarial PfHsp90 inhibitor project, S. cerevisiae, BacTiter-Glo luminescence, single point, set 2. BacTiter-Glo ATP, 48 h; yeast lacking PDR1 and PDR3 efflux regulators. inhibition, % at 9.4 µM. 310,000 compounds, 0.32% hits;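 active means every replicate shows inhibition above about 80%, whatever the replicate mean, limit read from the data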;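 further: 0% = DMSO neutral controls and 100% = 20 µM radicicol positive controls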
tim23-1 inh: growth inhibitors of tim23-1 mutant yeast, primary screen, luminescence, uHTS; inhibition, % at 20 µM; S. cerevisiae tim23-1 growth, BacTiter-Glo luminescence, 24 h; 330,000 compounds, 1.3% hits; AID 463212, 2010;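 active means growth inhibition of the mutant yeast at or above 50%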;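 further: temperature-sensitive mutant grown at 25 °C; plate controls were DMSO-treated mutant yeast for no effect and medium wells lacking yeast for full effect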
tim10 confirm: growth inhibitors of wild-type TIM10 yeast, confirmation, counter-screen for tim10-1 synthetic lethality project, single concentration, luminescence, S. cerevisiae. inhibition, % at 10 µM. S. cerevisiae tim10 strain growth, BacTiter-Glo luminescence, 24 h. AID 463215, 2010. 4,600 compounds, 63% hits. shares compounds with TIM10 inh;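 active means inhibition of yeast growth at or above a set limit in either of two replicates at 10 µM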;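 further: this counterscreen used the strain with wild-type TIM10; 0% = yeast with DMSO and 100% = medium wells lacking yeast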
Starred values were filed as active, the others as inactive. Rows were chosen to be rich in hits. Some 3.7% of all compounds tested hit in one or more screens of this group.

`CN1CCN(c2nc(Nc3ccc(F)cc3)nc(Nc3ccc(F)cc3)n2)CC1` gave TIM10 inh 7.0, tim10-1 inh -9.5, NALP3 yeast inh 33.0, PfHsp90 set2 8.5 and tim23-1 inh 19.8.
Screening OCCNc1nc(Nc2ccc(Br)cc2)nc2ccccc12 returned TIM10 inh 43.5*, tim10-1 inh 20.5, NALP3 yeast inh 23.9, tim23-1 inh 12.5 and tim10 confirm 22.1.
For Cc1cccc(OCc2nc(C#N)c(N3CC(C)CC(C)C3)o2)c1 (stereo not drawn) the results were TIM10 inh 0.2, tim10-1 inh 26.9, NALP3 yeast inh 6.6, PfHsp90 set2 38.1 and tim23-1 inh 17.5.
For COc1ccccc1C1CC(c2ccccc2)=NN1C(=S)Nc1ccccc1 (stereo not drawn) the results were TIM10 inh 41.4*, tim10-1 inh 16.1, NALP3 yeast inh 12.7, PfHsp90 set2 -0.4, tim23-1 inh 30.2 and tim10 confirm 26.1.
CCOC(=O)N1CCN(C(=O)CN(C2CCCCC2)S(=O)(=O)c2c(C)cc(C)cc2C)CC1 was read as TIM10 inh 40.8*, tim10-1 inh 23.7, NALP3 yeast inh 19.1, tim23-1 inh 41.7 and tim10 confirm 27.7.
For C=CCNC(=S)N/N=C(\C)c1cccc(OC)c1 the results were TIM10 inh 40.6*, tim10-1 inh 26.7, NALP3 yeast inh -1.4, PfHsp90 set2 -9.9, tim23-1 inh 43.7 and tim10 confirm 19.6.
For O=C(c1cnccn1)N1CCc2c([nH]c3ccccc23)C1c1cccc(Cl)c1 (stereo not drawn) the results were TIM10 inh 41.2*, tim10-1 inh 22.7, NALP3 yeast inh -2.9, PfHsp90 set2 -11.8, tim23-1 inh 30.4 and tim10 confirm 23.6.
Screening Cn1c(=O)c2c(nc(SCc3ccccc3)n2Cc2ccc(Cl)cc2)n(C)c1=O returned TIM10 inh 43.0*, tim10-1 inh 24.9, NALP3 yeast inh 7.6, PfHsp90 set2 -36.1, tim23-1 inh 11.6 and tim10 confirm 26.3.
For CCOc1ccccc1NC(=O)COc1ccc2ccc(=O)oc2c1 the results were TIM10 inh 4.1, tim10-1 inh 5.2, NALP3 yeast inh 16.5, PfHsp90 set2 -14.9 and tim23-1 inh -9.8.
`Cc1ccc(S(=O)(=O)N2CCN(C(=O)COC(=O)COc3cccc4c3OC(C)(C)C4)CC2)cc1` gave TIM10 inh 2.1, tim10-1 inh 14.6, NALP3 yeast inh 20.6, PfHsp90 set2 17.5 and tim23-1 inh 14.5.
CCN(C(=O)CSc1nnc(-c2cccs2)o1)C1CCS(=O)(=O)C1 (stereo not drawn) was read as TIM10 inh -18.4, tim10-1 inh 7.8, NALP3 yeast inh 2.5, PfHsp90 set2 2.0 and tim23-1 inh 3.9.
COc1ccc(-c2cc(C3CCN(CC(O)C(F)(F)F)CC3)[nH]n2)cc1 (stereo not drawn) was read as TIM10 inh 14.1, tim10-1 inh -3.7, NALP3 yeast inh 12.3, PfHsp90 set2 3.4 and tim23-1 inh 7.1.
For COc1cc(/C=N/NC(=S)NC2CC3C=CC2C3)cc(OC)c1OC (stereo not drawn) the results were TIM10 inh 49.0*, tim10-1 inh 11.4, NALP3 yeast inh 20.4, PfHsp90 set2 -15.6, tim23-1 inh 41.2 and tim10 confirm 30.8*.
CC1CN(C(=O)Nc2cccc(C(F)(F)F)c2)CC(C)O1 (stereo not drawn) was read as TIM10 inh 18.4, tim10-1 inh 21.8, NALP3 yeast inh -7.0, PfHsp90 set2 -26.1 and tim23-1 inh 49.0.
`Nc1ccc(C(=O)OCc2nc3c(ccc4ccccc43)[nH]2)cc1` gave TIM10 inh 47.6*, tim10-1 inh 29.5, NALP3 yeast inh 15.9, PfHsp90 set2 -15.3, tim23-1 inh 34.5 and tim10 confirm -3.1.
COc1ccc(OCC2NCCc3cc(OC)c(OC)cc32)cc1 (stereo not drawn) was read as TIM10 inh 19.0, tim10-1 inh 24.2, NALP3 yeast inh 12.3, PfHsp90 set2 -33.5 and tim23-1 inh 35.7.
Screening O=[N+]([O-])c1cccc(/C=C/c2nc3ccc([N+](=O)[O-])cc3[nH]2)c1 returned TIM10 inh 54.3*, tim10-1 inh 20.1, NALP3 yeast inh 18.8, PfHsp90 set2 -20.1, tim23-1 inh 42.1 and tim10 confirm 58.2*.
For CC(NC(=O)CN1C(=O)NC2(CCc3ccccc32)C1=O)c1ccc2c(c1)OCCO2 (stereo not drawn) the results were TIM10 inh 4.7, tim10-1 inh -2.4, NALP3 yeast inh 7.1, PfHsp90 set2 21.0 and tim23-1 inh -1.4.
Screening CC(C)c1nn2c(=O)cc(CSc3ccccc3NC(=O)c3ccccc3F)nc2s1 returned TIM10 inh 16.9, tim10-1 inh 21.7, NALP3 yeast inh 20.8, PfHsp90 set2 6.3 and tim23-1 inh 31.3.
`CCOc1ccc2c(c1)/C(=N/N1C(=O)c3ccccc3C1=O)C(=O)N2` gave TIM10 inh 22.7, tim10-1 inh 17.2, NALP3 yeast inh 11.8, PfHsp90 set2 31.3 and tim23-1 inh 16.2.
For Oc1ccc(Br)cc1-c1n[nH]c(=S)n1Cc1ccccc1 the results were TIM10 inh 18.4, tim10-1 inh 18.0, NALP3 yeast inh 22.7, PfHsp90 set2 -18.6 and tim23-1 inh 24.6.
Screening COC(=O)C1=C(C)N(c2ccccc2)/C(=C/c2cccs2)C1=O returned TIM10 inh 51.2*, tim10-1 inh 31.6, NALP3 yeast inh -12.7, PfHsp90 set2 29.7, tim23-1 inh 34.8 and tim10 confirm 34.7*.
COc1ccc(CCCC(=O)N/N=C/c2cccc(OC)c2O)cc1C was read as TIM10 inh 55.3*, tim10-1 inh 6.5, NALP3 yeast inh 12.9, PfHsp90 set2 -4.5, tim23-1 inh 34.8 and tim10 confirm -10.1.
For Cc1ccc(S(=O)(=O)N2CCN(C(=O)COC(=O)CC(C)c3ccccc3)CC2)c(C)c1 (stereo not drawn) the results were TIM10 inh 5.9, tim10-1 inh 32.3, NALP3 yeast inh 13.1, PfHsp90 set2 9.1 and tim23-1 inh 34.7.
For Cc1cc(/C=C2\NC(=S)N(C)C2=O)ccc1N1CCCC1 the results were TIM10 inh 41.9*, tim10-1 inh 30.2, NALP3 yeast inh 33.8, PfHsp90 set2 -19.1, tim23-1 inh -14.9 and tim10 confirm 40.1*.
